In ChEMBL document CHEMBL1961873, “Compounds: GSK PKIS; Assays: Nanosyn kinase panel” (2012):

Columns and labels:
[1] = target: RAC-alpha serine/threonine-protein kinase (Homo sapiens) (UniProt P31749); conditions: at 0.1 µM
[2] = target: RAC-alpha serine/threonine-protein kinase (Homo sapiens) (UniProt P31749); conditions: at 1 µM
[3] = target: RAC-beta serine/threonine-protein kinase (Homo sapiens) (UniProt P31751); conditions: at 0.1 µM
[4] = target: RAC-beta serine/threonine-protein kinase (Homo sapiens) (UniProt P31751); conditions: at 1 µM
[5] = target: RAC-gamma serine/threonine-protein kinase (Homo sapiens) (UniProt Q9Y243); conditions: at 0.1 µM
[6] = target: RAC-gamma serine/threonine-protein kinase (Homo sapiens) (UniProt Q9Y243); conditions: at 1 µM
[7] = target: G protein-coupled receptor kinase 6 (Homo sapiens) (UniProt P43250); conditions: at 0.1 µM
[8] = target: G protein-coupled receptor kinase 6 (Homo sapiens) (UniProt P43250); conditions: at 1 µM
[9] = target: Rhodopsin kinase GRK7 (Homo sapiens) (UniProt Q8WTQ7); conditions: at 0.1 µM
[10] = target: Rhodopsin kinase GRK7 (Homo sapiens) (UniProt Q8WTQ7); conditions: at 1 µM
[11] = target: Serine/threonine-protein kinase MRCK alpha (Homo sapiens) (UniProt Q5VT25); conditions: at 0.1 µM
[12] = target: Serine/threonine-protein kinase MRCK alpha (Homo sapiens) (UniProt Q5VT25); conditions: at 1 µM
[13] = target: Serine/threonine-protein kinase MRCK beta (Homo sapiens) (UniProt Q9Y5S2); conditions: at 0.1 µM
[14] = target: Serine/threonine-protein kinase MRCK beta (Homo sapiens) (UniProt Q9Y5S2); conditions: at 1 µM
[15] = target: Ribosomal protein S6 kinase alpha-5 (Homo sapiens) (UniProt O75582); conditions: at 0.1 µM
[16] = target: Ribosomal protein S6 kinase alpha-5 (Homo sapiens) (UniProt O75582); conditions: at 1 µM
[17] = target: Ribosomal protein S6 kinase alpha-4 (Homo sapiens) (UniProt O75676); conditions: at 0.1 µM
[18] = target: Ribosomal protein S6 kinase alpha-4 (Homo sapiens) (UniProt O75676); conditions: at 1 µM
[19] = target: Ribosomal protein S6 kinase beta-1 (Homo sapiens) (UniProt P23443); conditions: at 0.1 µM
[20] = target: Ribosomal protein S6 kinase beta-1 (Homo sapiens) (UniProt P23443); conditions: at 1 µM
[21] = target: 3-phosphoinositide-dependent protein kinase 1 (Homo sapiens) (UniProt O15530); conditions: at 0.1 µM;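 also: values are mean inhibition of PDK1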
[22] = target: cAMP-dependent protein kinase catalytic subunit alpha (Homo sapiens) (UniProt P17612); conditions: at 0.1 µM
[23] = target: cAMP-dependent protein kinase catalytic subunit alpha (Homo sapiens) (UniProt P17612); conditions: at 1 µM
[24] = target: Protein kinase C alpha type (Homo sapiens) (UniProt P17252); conditions: at 0.1 µM
[25] = target: Protein kinase C alpha type (Homo sapiens) (UniProt P17252); conditions: at 1 µM
[26] = target: Protein kinase C beta type (Homo sapiens) (UniProt P05771); conditions: at 0.1 µM
[27] = target: Protein kinase C beta type (Homo sapiens) (UniProt P05771); conditions: at 1 µM
[28] = target: Protein kinase C eta type (Homo sapiens) (UniProt P24723); conditions: at 0.1 µM
[29] = target: Protein kinase C eta type (Homo sapiens) (UniProt P24723); conditions: at 1 µM
[30] = target: Protein kinase C gamma type (Homo sapiens) (UniProt P05129); conditions: at 0.1 µM
[31] = target: Protein kinase C gamma type (Homo sapiens) (UniProt P05129); conditions: at 1 µM
[32] = target: Protein kinase C iota type (Homo sapiens) (UniProt P41743); conditions: at 0.1 µM
[33] = target: Protein kinase C iota type (Homo sapiens) (UniProt P41743); conditions: at 1 µM
[34] = target: Protein kinase C theta type (Homo sapiens) (UniProt Q04759); conditions: at 0.1 µM
[35] = target: Protein kinase C theta type (Homo sapiens) (UniProt Q04759); conditions: at 1 µM
[36] = target: Protein kinase C beta type (Homo sapiens) (UniProt P05771); conditions: at 0.1 µM; remark: listed apart in the source
[37] = target: Protein kinase C beta type (Homo sapiens) (UniProt P05771); conditions: at 1 µM; remark: listed apart in the source
[38] = target: Serine/threonine-protein kinase D1 (Homo sapiens) (UniProt Q15139); conditions: at 0.1 µM
[39] = target: Serine/threonine-protein kinase D1 (Homo sapiens) (UniProt Q15139); conditions: at 1 µM
[40] = target: Serine/threonine-protein kinase D2 (Homo sapiens) (UniProt Q9BZL6); conditions: at 0.1 µM
[41] = target: Serine/threonine-protein kinase D2 (Homo sapiens) (UniProt Q9BZL6); conditions: at 1 µM
[42] = target: Serine/threonine-protein kinase D3 (Homo sapiens) (UniProt O94806); conditions: at 0.1 µM
[43] = target: Serine/threonine-protein kinase D3 (Homo sapiens) (UniProt O94806); conditions: at 1 µM
[44] = target: cGMP-dependent protein kinase 1 (Homo sapiens) (UniProt Q13976); conditions: at 0.1 µM
[45] = target: cGMP-dependent protein kinase 1 (Homo sapiens) (UniProt Q13976); conditions: at 1 µM
[46] = target: cGMP-dependent protein kinase 2 (Homo sapiens) (UniProt Q13237); conditions: at 0.1 µM
[47] = target: cGMP-dependent protein kinase 2 (Homo sapiens) (UniProt Q13237); conditions: at 1 µM
[48] = target: cAMP-dependent protein kinase catalytic subunit PRKX (Homo sapiens) (UniProt P51817); conditions: at 0.1 µM
[49] = target: cAMP-dependent protein kinase catalytic subunit PRKX (Homo sapiens) (UniProt P51817); conditions: at 1 µM
[50] = target: Rho-associated protein kinase 1 (Homo sapiens) (UniProt Q13464); conditions: at 0.1 µM
[51] = target: Rho-associated protein kinase 1 (Homo sapiens) (UniProt Q13464); conditions: at 1 µM
[52] = target: Rho-associated protein kinase 2 (Homo sapiens) (UniProt O75116); conditions: at 0.1 µM
[53] = target: Rho-associated protein kinase 2 (Homo sapiens) (UniProt O75116); conditions: at 1 µM
[54] = target: Ribosomal protein S6 kinase alpha-1 (Homo sapiens) (UniProt Q15418); conditions: at 0.1 µM
[55] = target: Ribosomal protein S6 kinase alpha-1 (Homo sapiens) (UniProt Q15418); conditions: at 1 µM

Protein kinase C beta type (Homo sapiens), sequence (P05771 2-671 limits assumed): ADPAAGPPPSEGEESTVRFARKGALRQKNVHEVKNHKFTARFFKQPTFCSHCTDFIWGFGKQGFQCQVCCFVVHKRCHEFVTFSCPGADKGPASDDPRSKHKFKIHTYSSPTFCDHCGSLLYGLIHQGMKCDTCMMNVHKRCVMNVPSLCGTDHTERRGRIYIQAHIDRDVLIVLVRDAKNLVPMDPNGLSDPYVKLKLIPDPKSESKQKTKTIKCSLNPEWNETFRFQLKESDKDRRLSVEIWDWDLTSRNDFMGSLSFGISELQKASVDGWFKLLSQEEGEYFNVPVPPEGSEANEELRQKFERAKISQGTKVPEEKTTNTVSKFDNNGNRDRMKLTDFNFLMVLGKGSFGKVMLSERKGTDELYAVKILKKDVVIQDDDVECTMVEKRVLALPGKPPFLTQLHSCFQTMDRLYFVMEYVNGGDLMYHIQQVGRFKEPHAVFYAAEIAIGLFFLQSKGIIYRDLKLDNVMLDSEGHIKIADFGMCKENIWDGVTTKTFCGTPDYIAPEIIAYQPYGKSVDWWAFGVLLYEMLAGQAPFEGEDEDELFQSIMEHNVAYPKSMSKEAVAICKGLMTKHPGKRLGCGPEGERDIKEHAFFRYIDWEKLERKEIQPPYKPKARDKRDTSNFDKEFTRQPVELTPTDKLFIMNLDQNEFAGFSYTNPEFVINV
RAC-beta serine/threonine-protein kinase (Homo sapiens), sequence (P31751 whole entry): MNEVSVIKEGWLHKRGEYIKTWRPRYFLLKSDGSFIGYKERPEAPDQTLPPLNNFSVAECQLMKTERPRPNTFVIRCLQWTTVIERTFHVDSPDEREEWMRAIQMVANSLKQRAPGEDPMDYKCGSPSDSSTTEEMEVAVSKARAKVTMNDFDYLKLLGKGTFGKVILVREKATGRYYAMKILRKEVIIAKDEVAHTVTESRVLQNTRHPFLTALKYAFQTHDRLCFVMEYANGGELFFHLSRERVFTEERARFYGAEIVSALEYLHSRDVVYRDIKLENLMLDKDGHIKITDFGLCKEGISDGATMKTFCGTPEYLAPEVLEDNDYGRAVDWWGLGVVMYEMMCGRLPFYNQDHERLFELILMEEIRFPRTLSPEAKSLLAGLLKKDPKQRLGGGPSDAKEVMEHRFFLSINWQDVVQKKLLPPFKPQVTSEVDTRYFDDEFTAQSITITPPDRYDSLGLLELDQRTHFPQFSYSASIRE
Ribosomal protein S6 kinase beta-1 (Homo sapiens), sequence (P23443 whole entry, looked up): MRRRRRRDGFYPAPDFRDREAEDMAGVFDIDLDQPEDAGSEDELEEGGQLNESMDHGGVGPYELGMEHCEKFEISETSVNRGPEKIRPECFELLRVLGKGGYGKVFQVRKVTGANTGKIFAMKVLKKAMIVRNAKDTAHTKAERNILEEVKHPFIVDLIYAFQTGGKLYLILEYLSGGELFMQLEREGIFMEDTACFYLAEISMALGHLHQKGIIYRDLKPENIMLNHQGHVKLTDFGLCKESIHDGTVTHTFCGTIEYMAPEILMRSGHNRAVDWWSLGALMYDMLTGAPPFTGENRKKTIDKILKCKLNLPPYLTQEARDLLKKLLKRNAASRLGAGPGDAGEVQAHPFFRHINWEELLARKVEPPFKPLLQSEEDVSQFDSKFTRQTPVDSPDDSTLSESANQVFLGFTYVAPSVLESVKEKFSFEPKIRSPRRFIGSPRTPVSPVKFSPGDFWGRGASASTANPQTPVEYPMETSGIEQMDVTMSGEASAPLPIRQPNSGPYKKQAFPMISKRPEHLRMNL
Serine/threonine-protein kinase D2 (Homo sapiens), sequence (Q9BZL6 whole entry): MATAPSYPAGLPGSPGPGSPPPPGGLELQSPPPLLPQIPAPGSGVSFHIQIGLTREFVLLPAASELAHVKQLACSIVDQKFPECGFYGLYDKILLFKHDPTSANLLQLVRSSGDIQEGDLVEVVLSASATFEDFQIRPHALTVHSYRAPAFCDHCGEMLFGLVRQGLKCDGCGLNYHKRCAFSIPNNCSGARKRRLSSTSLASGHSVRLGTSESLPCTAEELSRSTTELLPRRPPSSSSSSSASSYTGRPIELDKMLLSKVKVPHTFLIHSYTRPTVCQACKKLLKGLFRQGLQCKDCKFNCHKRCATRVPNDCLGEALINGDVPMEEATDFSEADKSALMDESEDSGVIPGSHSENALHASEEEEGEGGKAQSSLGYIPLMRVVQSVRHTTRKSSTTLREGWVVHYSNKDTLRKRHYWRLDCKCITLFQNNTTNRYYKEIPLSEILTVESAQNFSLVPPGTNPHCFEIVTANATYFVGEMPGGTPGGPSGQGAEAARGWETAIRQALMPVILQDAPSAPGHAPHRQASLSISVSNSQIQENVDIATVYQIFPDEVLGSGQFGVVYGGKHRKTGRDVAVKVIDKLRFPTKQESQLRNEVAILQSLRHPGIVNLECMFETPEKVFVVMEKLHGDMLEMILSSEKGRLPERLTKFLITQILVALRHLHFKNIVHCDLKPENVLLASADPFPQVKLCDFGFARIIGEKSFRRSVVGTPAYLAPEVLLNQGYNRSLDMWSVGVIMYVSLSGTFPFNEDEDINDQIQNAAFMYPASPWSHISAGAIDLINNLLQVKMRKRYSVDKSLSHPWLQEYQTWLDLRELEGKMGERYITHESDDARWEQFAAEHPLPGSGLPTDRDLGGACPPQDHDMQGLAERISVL
Rho-associated protein kinase 1 (Homo sapiens), sequence (Q13464 2-1354 limits assumed): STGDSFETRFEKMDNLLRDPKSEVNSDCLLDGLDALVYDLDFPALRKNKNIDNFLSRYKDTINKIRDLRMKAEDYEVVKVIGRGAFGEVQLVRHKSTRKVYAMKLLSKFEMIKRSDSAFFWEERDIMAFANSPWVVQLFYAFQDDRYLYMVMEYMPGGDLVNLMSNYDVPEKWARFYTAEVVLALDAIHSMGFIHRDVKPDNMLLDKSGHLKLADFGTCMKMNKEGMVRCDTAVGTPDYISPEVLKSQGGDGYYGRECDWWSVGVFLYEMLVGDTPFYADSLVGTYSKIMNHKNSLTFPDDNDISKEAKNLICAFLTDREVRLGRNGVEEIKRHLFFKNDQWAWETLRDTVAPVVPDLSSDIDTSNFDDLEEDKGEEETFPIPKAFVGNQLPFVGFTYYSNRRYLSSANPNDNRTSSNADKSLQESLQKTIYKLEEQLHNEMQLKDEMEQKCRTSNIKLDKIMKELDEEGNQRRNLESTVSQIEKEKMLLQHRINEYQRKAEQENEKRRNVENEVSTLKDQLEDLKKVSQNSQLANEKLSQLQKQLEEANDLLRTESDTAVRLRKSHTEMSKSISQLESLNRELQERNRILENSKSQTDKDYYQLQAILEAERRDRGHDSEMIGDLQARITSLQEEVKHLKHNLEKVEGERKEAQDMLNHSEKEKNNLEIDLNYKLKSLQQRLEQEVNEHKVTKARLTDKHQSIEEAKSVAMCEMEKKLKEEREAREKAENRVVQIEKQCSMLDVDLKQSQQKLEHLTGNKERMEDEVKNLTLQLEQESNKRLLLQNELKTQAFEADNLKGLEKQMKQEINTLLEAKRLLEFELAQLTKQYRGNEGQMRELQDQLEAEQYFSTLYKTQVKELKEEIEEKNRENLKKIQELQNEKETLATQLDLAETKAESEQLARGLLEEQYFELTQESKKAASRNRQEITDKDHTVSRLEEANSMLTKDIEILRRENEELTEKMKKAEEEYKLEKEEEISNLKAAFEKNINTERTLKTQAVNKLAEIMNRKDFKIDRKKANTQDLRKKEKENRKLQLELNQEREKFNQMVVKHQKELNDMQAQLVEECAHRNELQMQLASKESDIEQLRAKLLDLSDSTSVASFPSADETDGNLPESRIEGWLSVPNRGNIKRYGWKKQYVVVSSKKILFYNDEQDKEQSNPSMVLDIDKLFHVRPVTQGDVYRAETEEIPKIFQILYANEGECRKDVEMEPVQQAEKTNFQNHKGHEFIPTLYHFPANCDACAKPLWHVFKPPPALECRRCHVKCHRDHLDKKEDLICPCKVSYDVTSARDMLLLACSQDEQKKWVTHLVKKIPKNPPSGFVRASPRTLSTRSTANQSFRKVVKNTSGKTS
Ribosomal protein S6 kinase alpha-5 (Homo sapiens), sequence (O75582 whole entry, looked up): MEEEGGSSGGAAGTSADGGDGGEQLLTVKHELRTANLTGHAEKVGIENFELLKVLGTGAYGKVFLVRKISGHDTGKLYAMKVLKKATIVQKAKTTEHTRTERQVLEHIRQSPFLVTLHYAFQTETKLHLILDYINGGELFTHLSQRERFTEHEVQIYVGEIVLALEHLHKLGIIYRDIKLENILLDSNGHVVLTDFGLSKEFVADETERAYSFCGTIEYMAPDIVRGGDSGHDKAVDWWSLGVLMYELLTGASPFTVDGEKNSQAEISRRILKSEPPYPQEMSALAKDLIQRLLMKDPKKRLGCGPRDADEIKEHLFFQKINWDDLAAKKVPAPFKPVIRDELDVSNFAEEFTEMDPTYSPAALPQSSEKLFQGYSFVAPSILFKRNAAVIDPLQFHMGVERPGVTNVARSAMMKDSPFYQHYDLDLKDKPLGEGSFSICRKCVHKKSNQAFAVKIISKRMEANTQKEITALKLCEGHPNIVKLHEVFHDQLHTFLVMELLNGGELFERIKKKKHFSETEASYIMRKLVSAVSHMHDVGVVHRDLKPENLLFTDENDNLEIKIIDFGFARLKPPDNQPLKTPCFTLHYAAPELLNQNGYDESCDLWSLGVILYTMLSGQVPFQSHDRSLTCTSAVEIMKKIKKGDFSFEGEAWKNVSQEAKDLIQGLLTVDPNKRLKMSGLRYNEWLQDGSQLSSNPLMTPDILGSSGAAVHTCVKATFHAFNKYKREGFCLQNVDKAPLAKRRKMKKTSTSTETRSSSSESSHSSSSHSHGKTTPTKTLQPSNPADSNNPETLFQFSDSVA
cAMP-dependent protein kinase catalytic subunit PRKX (Homo sapiens), sequence (P51817 whole entry): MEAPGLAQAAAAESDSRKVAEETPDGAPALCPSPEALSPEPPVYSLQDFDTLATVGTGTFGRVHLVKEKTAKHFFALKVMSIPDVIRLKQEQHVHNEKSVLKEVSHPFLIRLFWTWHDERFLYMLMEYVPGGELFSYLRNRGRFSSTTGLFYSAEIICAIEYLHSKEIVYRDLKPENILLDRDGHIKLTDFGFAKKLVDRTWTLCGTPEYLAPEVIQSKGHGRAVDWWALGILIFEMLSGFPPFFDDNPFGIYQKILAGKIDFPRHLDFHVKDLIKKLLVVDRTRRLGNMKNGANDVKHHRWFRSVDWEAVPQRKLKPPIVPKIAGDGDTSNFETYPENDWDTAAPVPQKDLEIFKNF

## CNC(=O)Oc1cc(C)c(/C=C/c2cncc(C(=O)NC)c2)c(C)c1
[1]
  inhibition: 1.66%
[2]
  inhibition: 1.83%
[3]
  inhibition: 0.76%
[4]
  inhibition: 1.15%
[5]
  inhibition: 1.57%
[6]
  inhibition: 1.51%
[7]
  inhibition: 2.38%
[8]
  inhibition: -2.05%
[9]
  inhibition: 0.83%
[10]
  inhibition: -7.52%
[11]
  inhibition: 0.96%
[12]
  inhibition: 1.01%
[13]
  inhibition: 0.52%
[14]
  inhibition: 2.49%
[15]
  inhibition: -0.65%
[16]
  inhibition: 2.76%
[17]
  inhibition: 0.7%
[18]
  inhibition: 5.41%
[19]
  inhibition: 2.74%
[20]
  inhibition: 2.7%
[21]
  inhibition: 3.92%
[22]
  inhibition: 1.8%
[23]
  inhibition: 1.69%
[24]
  inhibition: 0.7%
[25]
  inhibition: 2.8%
[26]
  inhibition: -0.06%
[27]
  inhibition: 0.33%
[28]
  inhibition: 0.72%
[29]
  inhibition: 3.06%
[30]
  inhibition: 2.88%
[31]
  inhibition: 5.84%
[32]
  inhibition: 1.28%
[33]
  inhibition: 3.8%
[34]
  inhibition: 0.64%
[35]
  inhibition: -0.84%
[36]
  inhibition: 1.05%
[37]
  inhibition: 0.33%
[38]
  inhibition: 1.91%
[39]
  inhibition: 4.8%
[40]
  inhibition: 3%
[41]
  inhibition: 4.22%
[42]
  inhibition: 2.02%
[43]
  inhibition: 3.35%
[44]
  inhibition: 3.13%
[45]
  inhibition: 4.05%
[46]
  inhibition: 3.07%
[47]
  inhibition: 5.39%
[48]
  inhibition: 1.78%
[49]
  inhibition: 0.62%
[50]
  inhibition: 0.86%
[51]
  inhibition: 4.25%
[52]
  inhibition: 1.43%
[53]
  inhibition: 3.24%
[54]
  inhibition: 2.03%
[55]
  inhibition: 4.8%
